This is a sample that favours compounds with a hit; in the whole collection about 2.9% have one here.
DRV1 agonist: agonists of human resolvin D1 receptor DRV1 (GPR32) | AID 1346428 | activation, % at 76.9 µM | 48,000 compounds, 2.5% hits | CHO-K1 GPR32 beta-arrestin PathHunter luminescence, 90 min; zero percent set by DMSO-only wells;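 active = activation of at least 60% and not above a set upper limit, about 1 call in 100 departs from these limits; inconclusive = activation of 40% to 60%, or above that upper limit; inactive = activation under 40%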; also: 0% is about no effect
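Cells are plated overnight, treated with compounds in DMSO for 90 minutes at 37 °C, and developed with PathHunter detection reagent for 1 hour before luminescence is read; signal reflects beta-arrestin binding to GPR32 in engineered CHO-K1 cells.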
GALC G270D up: raises human GALC G270D mutant activity in cells; Potency, µM (doses to about 57.5 µM), hits mostly activators; 145M-Twi-hGALC-G270D cells (Twitcher mouse brain line with human GALC G270D), HMU-beta-Gal fluorescence, 48 h; P54803; AID 1159614; 45,000 compounds, 0.1% hits; also: potency is read from the fitted curve at half-maximal effect; 0% is about no effect; nearly all actives have a fitted effect of over 65% in size
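Mutant human GALC (G270D), stably expressed in a Twitcher mouse brain cell line lacking endogenous GALC, is measured in live-treated cells via 6-hexadecanoylamino-4-methylumbelliferyl-β-galactoside hydrolysis (0.1 mM final, pH 5.2) with fluorescent detection.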
SKOV3 invasion: inhibitors of ovarian cancer cell adhesion and invasion in omental model. AID 1963576. 46,000 compounds, 0.1% hits. Potency, µM (doses to about 45.8 µM), without a hit: at the highest dose activity change, negative = inhibition, actives largely listed as inhibitors. SKOV3ip1-GFP adhesion/invasion on 3D omental model, fluorescence;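 also: potency is read from the fitted curve at half-maximal effect; plate controls were DMSO wells for no effect and tomatine positive control wells for full effect; nearly all actives have a fitted effect of over 65% in size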
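Adhesion/invasion was scored as fixed GFP-labeled SKOV3ip1 cell counts (488/509 nm), normalized to DMSO and tomatine controls. Cancer cells in serum-free medium, with four compound doses (0.36-46 umol/L), sat 2 hr at RT then 16 hr at 37 C on a 48 hr fibroblast/mesothelial/ECM culture.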
FH mod: Identification of activators of human fumarate hydratase by quantitative high-throughput screening | Fumarate hydratase, mitochondrial (Homo sapiens), P07954 | FH coupled MDH/diaphorase resazurin fluorescence, 15 min | Potency, µM (highest dose often 79.9 µM), without a hit: top-dose activity change, negative = inhibition, actives largely listed as inhibitors | 54,000 compounds, 0.22% hits | AID 1347055, 2019; also: potency is read from the fitted curve at half-maximal effect; % is scaled to controls: 0 for no effect and ±100 for the full control effect; the screen sought activators but most active calls are inhibition curves; nearly all actives have a fitted effect of over 45% in size
Target sequence (P07954 whole entry, looked up): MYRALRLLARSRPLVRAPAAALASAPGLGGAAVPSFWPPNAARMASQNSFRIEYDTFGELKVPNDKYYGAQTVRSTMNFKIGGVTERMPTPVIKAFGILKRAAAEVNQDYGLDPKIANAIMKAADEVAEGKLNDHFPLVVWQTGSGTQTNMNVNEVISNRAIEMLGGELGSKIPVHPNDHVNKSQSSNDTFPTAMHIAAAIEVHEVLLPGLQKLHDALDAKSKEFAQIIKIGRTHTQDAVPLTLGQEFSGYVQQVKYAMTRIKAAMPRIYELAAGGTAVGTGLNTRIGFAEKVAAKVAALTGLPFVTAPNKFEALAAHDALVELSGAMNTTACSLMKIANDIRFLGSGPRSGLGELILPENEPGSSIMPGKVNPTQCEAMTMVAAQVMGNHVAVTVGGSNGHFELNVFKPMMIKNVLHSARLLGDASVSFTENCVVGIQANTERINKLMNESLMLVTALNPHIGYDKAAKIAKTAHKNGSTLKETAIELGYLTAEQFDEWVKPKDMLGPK
* = called active by the depositor; i = inactive; ? = inconclusive; . = no result given; ! = a repeat was not active; [ ] = dose if it differs, or a comment. Unless noted, calls follow the shape of the dose curve; as a rule, active = well fitted curve in the direction sought with a large enough effect; inconclusive = small, poorly fitted or top-dose-only effect, or another doubt; inactive = no such curve, though single readings can be large; an effect the other way counts as inactive or inconclusive.

SMILES	DRV1 agonist	GALC G270D up	SKOV3 invasion	FH mod
CC#CC(=O)N1CCC[C@H]1c1nc(-c2ccc(C(=O)Nc3ccccn3)cc2)c2c(N)nccn12	.	.	.	7.4%
CCCn1c(=O)c2sccc2n2c(CCCC(=O)NCc3ccccc3)nnc12	0.4	i	-1.8%	-0.2%
CCC1CCc2nc3sc(C(=O)Nc4cccc(F)c4)c(N)c3cc2C1 (configuration not stated)	14.4	i	4.5%	14.0%
COC1C(CO)OC(n2cnc3c(=O)[nH]cnc32)C1O (configuration not stated)	.	.	.	-0.8%
Cc1ccc(Cl)cc1-n1ncc2c(N3CCC(C)CC3)ncnc21	61.7*	i	11.2%	-10.8%
Cc1oc(-c2ccccc2)nc1CNS(=O)(=O)c1ccc(Cl)cc1	115.4*	i	-7.3%	-7.9%
Cc1ccc(NS(=O)(=O)c2cc3c(cc2NCCO)NC(=O)CC3)cc1C	.	.	.	-0.5%[53.3 µM]
CC(=O)Nc1c(C(=O)Nc2cccc(C)c2)nnn1-c1ccc(C)cc1	119.4*	i	i	-22.2%
CSc1ccc(CNC(=O)Cn2nc(N3CCN(c4ccccc4)CC3)ccc2=O)cc1	94.5*	i	7.1%	-8.6%
CCCN1C[C@H](CSC)C[C@@H]2c3cccc4[nH]cc(c34)C[C@H]21	79.4*!	i	.	0.4%
COc1ccccc1N(CC(=O)NCCSCc1cccc(Cl)c1)S(C)(=O)=O	87.7*	i	-14.1%	-11.0%
C/C(=N\O)[C@@H](C)NCC(C)(C)CN[C@H](C)/C(C)=N/O	118.4*	i	.	2.0%[53.3 µM]
OCCN1CCN(CCCN2c3ccccc3Sc3ccc(C(F)(F)F)cc32)CC1	-14.4	i	-38.0%	-4.8%[53.3 µM]
Nc1nc(CC(=O)Nc2ccc(CCNCC(O)c3ccccc3)cc2)cs1 (configuration not stated)	.	.	.	27.0%
Cc1nc2c(-c3ccccc3)c(C)nn2c(C)c1CCC(=O)NCc1cccc(Cl)c1	61.7*	i	i	-4.1%
CC1=CC(=O)CC(C)(CO[C@@H]2O[C@H](CO)[C@@H](O)[C@H](O)[C@H]2O)C1(O)/C=C/C(C)=C/C(=O)O (some centres not stated)	.	.	.	-1.6%[53.3 µM]
CCc1c(C)nc2nc(-c3ccccc3)nn2c1NCc1ccc(C)cc1	72.2*	i	19.6%	?
O=C(CC(c1ccccc1)c1cc(Br)ccc1O)NCC1(c2ccccc2)CCCC1 (configuration not stated)	108.1*	.	?	.
Cc1[nH]c(/C=C2\C(=O)Nc3ccccc32)c(C)c1CCC(=O)O	.	.	.	-0.2%
CN(C)c1ccc(CNC(=O)C(Cc2ccccc2)NS(=O)(=O)c2ccc3c(c2)oc(=O)n3C)cc1 (configuration not stated)	94.3*	i	4.3%	15.4%
CC1(C)CC[C@]23CO[C@@]4(CCC5[C@@]6(C)CC[C@H](O[C@@H]7OC[C@H](O[C@@H]8O[C@H](CO)[C@@H](O)[C@H](O)[C@H]8O)[C@H](O)[C@H]7O[C@@H]7O[C@H](CO)[C@@H](O[C@@H]8O[C@H](CO)[C@@H](O)[C@H](O)[C@H]8O)[C@H](O)[C@H]7O)[C@@](C)(CO)C6CC[C@@]5(C)[C@]4(C)C[C@H]2OC2OCC(O)C(O)C2O)C3C1 (some centres not stated)	.	.	.	8.1%[13.5 µM]
Cc1nc2cccnc2n1C1CCN(C(=O)Nc2ccc(Cl)cc2)CC1	87.7*	i	i	-9.3%
COc1ccc(C(=O)NCCc2csc(-c3ccc(Cl)cc3)n2)c(OC)c1	70.2*	i	6.4%	35.5µM*
CCCCC(CC)CNC(=O)CCCc1nnc2n(CCC)c(=O)c3sccc3n12 (configuration not stated)	80.4*	i	1.9%	-9.7%
O=C(c1ccc(-c2ccc(Cl)cc2)o1)N(Cc1ccccn1)c1ccc(N2CCNCC2)cc1	.	.	.	6.0%
SMILES	DRV1 agonist	GALC G270D up	SKOV3 invasion	FH mod
O=C(Nc1cccc(Cl)c1)C1CCCN(c2ncnc3c2nc2n3CCCCC2)C1 (configuration not stated)	67.2*	i	-15.6%	-14.4%
CC1=C(C(=O)Nc2cc(Cl)ccc2Cl)C(c2ccco2)C2=C(CCCC2=O)N1 (configuration not stated)	.	.	.	0.1%
COc1ccccc1N(CC(=O)NCCSCc1ccccc1Cl)S(C)(=O)=O	21.1	i	i	1.6%
NC(=NCCCCCCN=C(N)/N=C(\N)Nc1ccc(Cl)cc1)/N=C(\N)Nc1ccc(Cl)cc1	86.5*	i	.	32.0%
Cc1ccc(C)c(NC(=O)c2nc(S(=O)(=O)Cc3ccc(F)cc3)ncc2Cl)c1	7.8	i	11.2µM*	3.2%
CCc1c(C)nc2nncn2c1NCc1ccccc1	-22.2	i	9.8%	0.9%
Cc1ccc(-n2ncc3c(N4CCN(Cc5ccccc5)CC4)ncnc32)cc1C	75.3*	i	i	-14.9%
Cc1ccc(Cn2c(C)c(CNCc3ccc(OC(C)C)cc3)c(C(=O)O)c2C)cc1	85.6*	i	8.4%	6.7%
Cc1cc(C)cc(N(CC(=O)Nc2ccc(C(F)(F)F)cc2)S(=O)(=O)c2c(C)[nH]c(=O)[nH]c2=O)c1	112.5*	i	1.4%	-12.2%
Cc1cn(C2C[C@H](O)[C@@H](CO)O2)c(=O)[nH]c1=O (some centres not stated)	.	.	.	16.1%
COc1ccc(C(=O)NCc2cc(C(C)C)no2)cc1OC1CCN(C)CC1	.	.	.	-3.7%

High-throughput results (PubChem BioAssay)
